Experimental findings from PubChem BioAssay AID1445 (SRMLSC, 2008) are described below.

Among all 220,000 compounds or so, about 910 (0.41%) were called active. The entries come from a sample that favours actives as a whole. Results with a measured potency or affinity are listed apart. Values without a mark were called inactive.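 Rule for the calls: active = primary inhibition above the hit cutoff, then over 50% inhibition at one or more dose response concentrations (cut at about 23% in these data, passing the limit was not always enough); inconclusive = conflicting primary data, or primary hits not chosen for dose response; inactive = low primary inhibition, or under 50% at every dose.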

For this assay, the target named is Aminopeptidase N (Plasmodium falciparum (isolate 3D7)) (UniProt O96935). In words: malaria alanyl aminopeptidase activity blockers – biochemical, fluorogenic H-Leu-NHMec substrate, 1536-well (AID 1445).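 Note: plate controls were DMSO full reaction for no effect and no enzyme background for full effect.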 To be noted: recombinant M1AAP, H-Leu-NHMec fluorogenic kinetic assay; at 30 µM, hits give high values unless noted.
Chain of Aminopeptidase N (Plasmodium falciparum (isolate 3D7)) (O96935 whole entry, looked up): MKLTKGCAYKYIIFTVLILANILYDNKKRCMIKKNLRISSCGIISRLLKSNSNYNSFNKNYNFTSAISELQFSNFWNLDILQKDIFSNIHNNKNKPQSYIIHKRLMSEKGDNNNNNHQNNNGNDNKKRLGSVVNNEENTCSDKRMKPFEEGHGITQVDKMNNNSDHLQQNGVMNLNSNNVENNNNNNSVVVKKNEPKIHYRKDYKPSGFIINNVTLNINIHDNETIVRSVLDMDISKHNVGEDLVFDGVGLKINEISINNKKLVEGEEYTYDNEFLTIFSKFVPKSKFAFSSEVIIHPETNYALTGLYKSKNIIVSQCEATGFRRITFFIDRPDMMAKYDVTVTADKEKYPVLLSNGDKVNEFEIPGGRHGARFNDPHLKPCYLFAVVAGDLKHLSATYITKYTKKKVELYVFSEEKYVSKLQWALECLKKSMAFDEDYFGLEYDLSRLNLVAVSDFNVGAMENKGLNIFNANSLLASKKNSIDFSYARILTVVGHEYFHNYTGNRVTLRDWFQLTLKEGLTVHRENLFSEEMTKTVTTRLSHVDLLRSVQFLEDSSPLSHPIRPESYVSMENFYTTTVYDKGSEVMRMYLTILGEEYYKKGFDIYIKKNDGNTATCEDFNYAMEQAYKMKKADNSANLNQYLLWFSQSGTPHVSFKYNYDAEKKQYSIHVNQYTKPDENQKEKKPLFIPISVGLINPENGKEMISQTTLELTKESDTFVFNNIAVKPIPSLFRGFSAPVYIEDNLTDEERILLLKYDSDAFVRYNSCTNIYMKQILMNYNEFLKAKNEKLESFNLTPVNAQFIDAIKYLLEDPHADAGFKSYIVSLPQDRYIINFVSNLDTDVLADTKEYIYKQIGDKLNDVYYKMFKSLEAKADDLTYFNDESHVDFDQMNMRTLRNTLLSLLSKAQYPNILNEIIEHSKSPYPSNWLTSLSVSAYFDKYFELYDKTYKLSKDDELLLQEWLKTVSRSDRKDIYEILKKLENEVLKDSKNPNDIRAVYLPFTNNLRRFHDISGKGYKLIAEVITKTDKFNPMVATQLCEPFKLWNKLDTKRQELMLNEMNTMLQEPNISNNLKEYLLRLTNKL
Broadly, the inhibition is the drop in the measured response relative to a control, in per cent. With `c1ccc(N2N=C(c3cccs3)CC2c2ccco2)cc1` (stereo unspecified), the inhibition is 18.2%. `O=C(Cc1cccs1)Nc1nnc(-c2ccc(F)cc2)s1`: the inhibition is -2.11%. As to `COc1ccccc1C(=O)Nc1ccccc1C(=O)N1CCCC1`, the inhibition is 5.88%. Consider `CC(=O)c1ccccc1OC(=O)c1c(F)cccc1F`, for which the inhibition was 3.59%. The value for `COc1ccc(S(=O)(=O)N2CCC(C(=O)NCCc3ccccc3)CC2)cc1OC` was -1.88%. For `COc1ccc(C(=O)Nn2c(SCC(=O)NCc3ccco3)nc3ccccc3c2=O)cc1`, the inhibition was 1.81%. The value for `O=C(Oc1ccccc1N1C(=O)C2CCCCC2C1=O)c1ccccc1F` (stereo unspecified) was 4.73%; that for `CCn1c(C(=O)N2CCC(C(=O)NCc3ccc4c(c3)OCO4)CC2)cc2sccc21` was 31.3% (active); that for `O=C(N1CCOCC1)C1(c2ccc(Cl)cc2)CCCC1` was -5.21%. With `CN(NS(=O)(=O)c1ccc(Cl)cc1)c1ncc(C(F)(F)F)cc1Cl` the figure was 3.99%; with `CCCNC(=O)c1ccc2c(=O)n3c(-c4ccc(C)cc4)csc3nc2c1`, 10%; with `COc1ccc(N(CC(=O)Nc2ccccc2C(=O)O)S(=O)(=O)c2ccc(C)c([N+](=O)[O-])c2)cc1`, 6.07%. The value for `CCOC(=O)c1c(NC(=O)CSc2nnc(C)c(=O)[nH]2)sc(C)c1C` was 6.77%; that for `C=C(C)C(=O)Nc1cccc(C2=NOC3(C2)C[C@@H](C(N)=O)N(C(=O)c2ccc(Cl)cc2)C3)c1` (stereo partly specified) was 4.17%; that for `Cc1ccc(/C=C(\CCC(=O)O)c2nc3ccccc3s2)cc1[N+](=O)[O-]` was 15.5%.

Turning to `Cc1ccc(C(=O)NC2CCN(CC(=O)NCc3cccs3)CC2)cc1`, the inhibition is 15.8%.

In the case of `O=C(CSc1nc(O)c(Cc2ccccc2)c(=O)[nH]1)N1CCOCC1`, the inhibition is 0.8%.

As for `CCCOc1nc2c(c(=O)n(C)c(=O)n2C)n1C`, the inhibition was 2.15%. As to `Cn1c(SCc2nc(-c3ccccc3)no2)nnc1-c1cccs1`, the inhibition is -3.32%. On to `CC(=O)N1CCN(C(=O)COc2ccc(Br)cc2)CC1`, for which the inhibition is 1.6%.

For the compound `NC(=NCCc1c[nH]c2ccccc12)NC(=O)c1ccc(Cl)cc1`, the inhibition is 2.62%. With `CCCCOc1ccc(CC(=O)NCC(=O)O)cc1` the figure was 3.76%; with `CCOC(=O)c1c(N2C(=O)Nc3ccccc3N2O)sc2c1CCCC2`, 4.01%. Turning to `O=c1c2ccccc2nnn1Cc1ccccc1Cl`, the inhibition was -2.79%.

For `Cc1onc(-c2ccccc2Cl)c1C(=O)Nc1cccc(-c2cn3cccnc3n2)c1`, the inhibition is 26.2% (active). As to `CC(C)N(CCc1ccncc1)C(=O)Nc1ccc(Cl)c(Cl)c1`, the inhibition is -5.52%. The value for `O=C(O)C1C2C=CC(C2)C1C(=O)NCc1ccccn1` (stereo unspecified) was -0.69%; that for `Cc1onc(-c2c(Cl)cccc2Cl)c1COC(=O)c1ccc(Cl)cc1` was 0.11%. With `CCN(CC)CCN(C(=O)c1ccc(S(=O)(=O)N2CCCCC2)cc1)c1nc2cc3c(cc2s1)OCO3` the figure was -2.92%; with `O=C1C(C=Nc2ccccc2O)=C(O)c2ccccc21`, 20.6%. With `Cc1cccc(C)c1NS(=O)(=O)c1ccc(OCCNS(C)(=O)=O)cc1` the figure was -0.18%.

For `COCc1nnc(NC(=O)c2sc3ccccc3c2Cl)s1`, the inhibition is 17.9%. The value for `CN1CCN(C(=O)c2cc(Cl)ccc2Cl)CC1` was 8.9%; that for `CCN(C(=O)CSc1n[nH]c(-c2cccs2)n1)C1CCS(=O)(=O)C1` (stereo unspecified) was -0.17%; that for `O=C(O)c1cc(-c2ccco2)nc2ccccc12` was 5.44%.

Consider `Cc1ccc(C(C(=O)NC2CCCCC2)N(C(=O)c2csnn2)C2CC2)o1` (stereo unspecified), for which the inhibition was 9.01%. With `CCCCN(CC)CCCNC(=O)c1cc2cc3ccc(OC)cc3nc2o1`, the inhibition was 29.5%. In the case of `CCOC(=O)N1CCN(C(=O)COc2ccccc2Cl)CC1`, the inhibition is 4.17%. With `Cc1nc(N)nc(Cl)c1Cc1ccc(Cl)cc1` the figure was 0.71%; with `O=C(NCc1ccccn1)C(=O)Nc1ccccc1`, 1.97%. Consider `COc1ccccc1-c1nn2c(C(F)(F)F)nnc2s1`, for which the inhibition was 4.63%. With `Cc1[nH]c2ccccc2c1/C=N/NC(=O)CNC(=O)c1cccs1` the figure was 0.9%; with `CCOC(=O)N1CCN(C(=O)CCl)CC1`, 2.94%. The value for `Cc1cc(C(=O)Nc2sc3c(c2C#N)CCCC3)no1` was 8.77%. For the compound `N=c1sccn1CC(=O)Nc1ccc(S(=O)(=O)N2CCOCC2)cc1`, the inhibition was -2.17%.

For `COCC(=O)N(Cc1cc2cc(OC)ccc2[nH]c1=O)c1ccccc1`, the inhibition was 7%. With `COc1ccc(S(=O)(=O)Nc2ccc(O)c3ccccc23)cc1` the figure was 5.24%; with `CC(C)S(=O)(=O)C1=NSC2=NC(=O)/C(=C\c3ccc(-c4cccc(C(=O)O)c4)o3)C(=N)N21`, 17.7%. The value for `Nc1ccc2c(c1)nc(Cc1ccccc1)n2CCO` was 9.11%.

In the case of `COc1ccccc1NC1=NC(C)(C)N=C(N)N1`, the inhibition was 0.34%. For `Cc1nnc(SCC(=O)Nc2sc3c(c2C(N)=O)CCCC3)[nH]c1=O`, the inhibition was 11.5%. With `Cn1nc(C(C)(C)C)cc1NC(=O)Nc1ccc(F)cc1F` the figure was 6.33%; with `COc1cccc(-n2c(SCC(=O)NCc3ccco3)nnc2-c2c[nH]c3ccccc23)c1`, 16.4%; with `CC1(C)Cc2c(sc3c2c(N)nc(=S)n3Cc2ccc(Br)cc2)CO1`, 5.16%.

For `COCCCNc1nc2ccccc2[nH]c1=O`, the inhibition is 7.88%. As to `CCC1=NN2C(=N)/C(=C\c3cccn3-c3ccc(Br)cc3)C(=O)N=C2S1`, the inhibition is 4.13%.

As for `O=C(NCc1ccco1)c1nn2c(C(F)(F)F)cc(-c3cccs3)nc2c1Br`, the inhibition is 15.8%. Consider `CN(C(=O)COC(=O)/C=C/c1cn(-c2ccccc2)nc1-c1ccc2c(c1)OCCO2)C1CCS(=O)(=O)C1` (stereo unspecified), for which the inhibition was 9.43%. With `COC(=O)c1cc2c(ccn2-c2ccc(F)cc2)n1CC(=O)OC(C)C` the figure was 1.89%; with `O=C(O)C(Oc1ccc2c3c(c(=O)oc2c1)CCC3)c1ccccc1` (stereo unspecified), 24.2% (active); with `COc1cccc(OC)c1C(=O)Nn1c(-c2cccs2)nc2ccccc2c1=O`, 1.67%. Take `COc1ccc(OC)c2sc(NC(=O)c3ccc(S(=O)(=O)N4CCOCC4)cc3)nc12`: the inhibition is -1.73%. Turning to `Cc1ccc(NC(=O)Cn2c(/C=C/c3ccccc3)nc3ccccc32)cc1C`, the inhibition was 7.46%. `COc1ccc(NC(=O)CSc2ccc(-c3cccs3)nn2)c(OC)c1`: the inhibition is 4.92%. For `CC1CCCCN1C(=O)c1cc2nc(-c3ccccc3)cc(-c3ccccc3)n2n1` (stereo unspecified), the inhibition is 2.04%. With `Cc1cc(NC(=O)CSc2nc(C(C)C)nc3c2c(=O)n(C)c(=O)n3C)no1` the figure was 5.47%; with `COc1cc(/C=C/C(=O)O)ccc1OS(=O)(=O)c1ccc(C)cc1`, 0.48%; with `CC(Cc1cccs1)NC(=S)Nc1ccc(Cl)c(Cl)c1` (stereo unspecified), -3.88%. Regarding `NC(N)=Nc1nc(-c2ccccc2)c2ccccc2n1`, the inhibition was 5.22%. In the case of `COC(=O)c1cc(C(=O)OC)cc(N2C(=O)CC(NNC(=O)c3ccccc3Br)C2=O)c1` (stereo unspecified), the inhibition is 17.2%.

Turning to `CCN(CC)c1ccc2c(C)c(CN3CCOCC3)c(=O)oc2c1`, the inhibition is 7.04%. On to `CCCCCOC(=O)C1C2C=CC3(CN(c4ccccc4C)C(=O)C13)O2` (stereo unspecified), for which the inhibition was 5.27%.

`CCOC(=O)c1cc(-c2cc3ccccc3o2)nc2c1c(=O)[nH]c(=O)n2CCOC`: the inhibition is 6.31%. The value for `CCCOC(=O)CSc1nc(N)c(C#N)c(-c2ccco2)c1C#N` was 8.7%; that for `CC(=O)NS(=O)(=O)c1ccc(N=c2ssc3c2-c2cc(C)ccc2NC3(C)C)cc1` was 9.04%. With `Cc1cc(=O)oc2cc3c(cc12)OCCO3` the figure was 9.01%. As for `O=S(=O)(Nc1ncccn1)c1ccc(NS(=O)(=O)c2cc(Cl)ccc2Cl)cc1`, the inhibition was 30.4%.

On to `CCn1c(O)c(N=NC(=O)C(O)c2ccccc2)c2ccccc21` (stereo unspecified), for which the inhibition is 5.57%. Turning to `CCC(CC)NC(=O)c1cccc(Br)c1`, the inhibition is 4.75%.

For `COc1ccc(C(=O)/C(C#N)=N/Nc2cccc([N+](=O)[O-])c2)cc1`, the inhibition was 12.4%. For `COc1ccc(-c2nn(-c3ccccc3)cc2CNCCN2CCOC2=O)c(F)c1`, the inhibition is -5.99%. `O=C(NCc1ccccn1)C(=O)NCc1ccccn1`: the inhibition is 5.31%. With `Cc1cc(C(=O)COC(=O)c2nccnc2N)c(C)n1C` the figure was 6.62%; with `Cc1cc(C(=O)OCC(=O)NCc2ccc(Cl)cc2)c(C)o1`, -6.7%; with `CC(=O)c1cc(-c2ccccc2)n(CC(=O)NC(C)(C)C)c1C`, 5.46%. In the case of `COc1ccc(/C=N/NC(=S)Nc2ccccc2)cc1COc1ccc(Br)cc1`, the inhibition is 5.9%. With `COC(=O)c1cn(NC(=O)Cc2ccccc2OC)c(=O)c2ccccc12` the figure was 3.77%; with `CCCCN1CNC(=S)N(c2ccccc2OCC)C1`, 1.13%; with `COc1ccc(/C=N/NC(=O)c2[nH]c3ccc(Br)cc3c2-c2ccccc2)cc1`, 2.81%.

Regarding `CC(Sc1nnc2ccccn12)C(=O)N1CCc2ccccc2C1` (stereo unspecified), the inhibition is 2.85%. Take `CC(C)(C)NC(=O)Cn1nnc(-c2ccc(S(C)(=O)=O)cc2)n1`: the inhibition is 9.97%.
